Structures are written as SMILES. Among all 310,000 compounds or so, about 14,000 (4.5%) showed an effect of 50% or more. The effect is printed as a negative number. Many of the other results were omitted from the sample, so strong results are more common in it than they were.
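Further: peak tail current of the secondary pulse compared with the same well before compound.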

In this experiment the target is human ether-à-go-go-related gene (hERG) potassium channel (human, UniProt Q12809). The experiment is described as follows: primary screen, population patch clamp on CHO cells stably expressing hERG; higher = less effect of the substance.
Sequence of human ether-à-go-go-related gene (hERG) potassium channel (Q12809 whole entry, looked up): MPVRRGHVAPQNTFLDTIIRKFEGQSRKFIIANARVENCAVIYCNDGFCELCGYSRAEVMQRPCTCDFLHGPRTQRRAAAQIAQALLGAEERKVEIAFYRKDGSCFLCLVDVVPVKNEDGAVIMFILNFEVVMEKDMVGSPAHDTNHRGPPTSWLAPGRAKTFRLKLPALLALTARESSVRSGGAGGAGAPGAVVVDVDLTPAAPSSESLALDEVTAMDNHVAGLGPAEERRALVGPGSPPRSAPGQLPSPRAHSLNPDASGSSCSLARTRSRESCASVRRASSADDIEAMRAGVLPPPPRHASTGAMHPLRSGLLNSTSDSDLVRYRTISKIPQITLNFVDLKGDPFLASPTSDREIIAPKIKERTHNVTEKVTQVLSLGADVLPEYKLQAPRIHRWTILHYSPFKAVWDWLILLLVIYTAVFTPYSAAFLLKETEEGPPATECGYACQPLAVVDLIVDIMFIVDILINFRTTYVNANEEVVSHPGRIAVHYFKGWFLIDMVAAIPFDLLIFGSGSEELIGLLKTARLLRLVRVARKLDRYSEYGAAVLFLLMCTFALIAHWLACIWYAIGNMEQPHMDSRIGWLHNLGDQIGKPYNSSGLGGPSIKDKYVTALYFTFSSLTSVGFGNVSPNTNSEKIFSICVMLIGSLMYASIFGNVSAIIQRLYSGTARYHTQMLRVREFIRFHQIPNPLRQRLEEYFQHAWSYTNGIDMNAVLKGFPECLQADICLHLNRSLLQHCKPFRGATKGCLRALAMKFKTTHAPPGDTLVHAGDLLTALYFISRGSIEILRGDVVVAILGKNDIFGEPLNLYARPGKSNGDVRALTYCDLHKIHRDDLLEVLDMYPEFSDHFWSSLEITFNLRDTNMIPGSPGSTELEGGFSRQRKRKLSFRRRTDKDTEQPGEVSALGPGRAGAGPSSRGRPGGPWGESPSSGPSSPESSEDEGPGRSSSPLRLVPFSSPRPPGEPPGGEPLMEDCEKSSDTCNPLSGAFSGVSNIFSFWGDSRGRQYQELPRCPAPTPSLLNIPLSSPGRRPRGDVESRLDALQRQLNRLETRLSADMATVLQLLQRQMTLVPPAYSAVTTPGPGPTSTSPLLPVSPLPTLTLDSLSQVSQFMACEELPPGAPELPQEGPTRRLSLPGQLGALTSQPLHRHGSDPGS
Turning to `O=S(NC1CCCCC1)C12CC3CC(CC(C3)C1)C2` (stereo not shown), the “hERG current change (%, negative = inhibition) at 10uM” value amounted to -12.4%.
The same measure for `Cn1nccc1C(=O)Nc1ccc(OC(=O)c2ccnn2C)cc1`: -6.68%.
The same measure for `Cc1ccc(C)c(N2N=C(C(=O)Nc3ccccc3N3CCCC3)CCC2=O)c1`: 3.97%; for `C=CCN(C(=O)c1ccc(Cl)cc1)c1ccccc1C(=O)NCC(=O)O`: 21.1%; for `COCCNCCCOc1ccc(Br)cc1Cl.O=C(O)C(=O)O`: -31.8%.
The same measure for `C[C@]12CC[C@@H]3c4ccc(O)cc4[C@@H](O)C[C@H]3[C@@H]1CC[C@@H]2O`: 10.4%; for `COc1cc(CNCCc2ccccc2F)ccc1OCc1ccc(Cl)nc1.Cl`: -49.5%.
`O=C(NCc1ccc(F)cc1)c1cc(S(=O)(=O)N2CCOCC2)ccc1F`: the “hERG current change (%, negative = inhibition) at 10uM” value is recorded as -20.6%.
To `COc1ccc(F)cc1CN1CCN(CC(=O)Nc2ccccc2C(=O)NC2CC2)CC1` belongs -87.6%; to `O=C(Cc1ccc([N+](=O)[O-])cc1)N/N=C/c1ccc([N+](=O)[O-])o1`, -64.7%.
To `Cc1ccc(F)cc1NC(=O)N1CCCN(c2ccc(C(F)(F)F)cn2)CC1` belongs -43.3%.
For `CCc1nnc(NC(=O)c2cc([N+](=O)[O-])ccc2N2CCOCC2)s1`, the “hERG current change (%, negative = inhibition) at 10uM” value is recorded as -15%.
The same measure for `Cc1ccc(S(=O)(=O)N(C)Cc2cc3ccccc3[nH]c2=O)cc1`: -15.7%; for `Cc1ccccc1N1CCN(Cc2c[nH]c3ccccc23)CC1`: -62.1%; for `CCOC(=O)C1C(=O)C=C(/C=C/c2ccccc2)CC1c1ccc(Cl)cc1` (stereo not shown): -0.716%.
Consider `Cc1ccccc1-c1nc(C#N)c(NCc2ccco2)o1`, for which the “hERG current change (%, negative = inhibition) at 10uM” value is given as -57.2%.
The same measure for `O=C1c2cccc3cccc(c23)C(=O)N1OS(=O)(=O)c1ccc(Br)cc1`: 24.2%.
To `CC(C)N(C(=O)CSc1ccc(S(=O)(=O)N2CCCCC2)cn1)C(C)C` belongs -15.7%; to `COc1ccc(CN2CC=C(c3ccc(F)cc3)CC2)cc1Br`, -11.7%; to `CN1CCN(CCc2nc3cc(NC(=O)COc4ccc([N+](=O)[O-])cc4)ccc3n2C)CC1`, 16.1%.
The same measure for `CC1(C)Cc2cccc(OCC(=O)N3CCN(c4ccccc4Cl)CC3)c2O1`: -64.3%; for `COc1ccc(N(CC(=O)Nc2cc(C)on2)S(=O)(=O)c2ccc(Cl)cc2)cc1`: 9.89%.
Consider `CC(=O)Oc1ccc(-c2ccc(C(=O)OCC(=O)N(C)CC(=O)Nc3ccccc3Cl)cc2)cc1`, for which the “hERG current change (%, negative = inhibition) at 10uM” value was -68.9%.
The same measure for `CC(=O)N1c2ccc([N+](=O)[O-])cc2NC(=O)CC1C` (stereo not shown): 22.2%; for `C=CCn1c(SCc2ccc(C#N)cc2)nnc1-c1cccc(Cl)c1`: -72.7%; for `c1coc(CNc2c3c(nc4ncnn24)CCC3)c1`: -29.6%.
To `COCCN1Cc2cccc(C(=O)Nc3cccnc3)c2C1=O` belongs -32.6%; to `O=C(CCl)Nc1cccc(Oc2ccccc2)c1`, -22.4%.
With `CC(=O)Nc1ccc(S(=O)(=O)N2CCC(C(=O)c3ccc(F)cc3)CC2)cc1`, the “hERG current change (%, negative = inhibition) at 10uM” value was determined as -34.6%.
The same measure for `Cc1cccc(NC(=O)N2CCN(Cc3ccc(Cl)cc3)CC2)c1`: -50.7%; for `CCCNC(=S)Nc1ccc(Br)cc1`: 11.8%; for `CCOC(=O)C1C(=O)NC(N2CCN(c3ccccc3)CC2)=NC1c1ccco1` (stereo not shown): -5.81%.
The same measure for `OC(CNCCCCNCC(O)C(F)(F)F)C(F)(F)F` (stereo not shown): 19.8%; for `CC(=O)Nc1ccc(NC(=O)C23CC4CC(C2)CC(n2cnc(Br)n2)(C4)C3)cc1`: -63.4%.
To `Cc1ccc(C(=O)OCC(=O)NC(=O)NCc2ccccc2)cc1C` belongs 7.95%.
Take `CCN(CC)CCN(Cc1cc2cc3c(cc2[nH]c1=O)OCCO3)C(=O)NC1CCCCC1`: the “hERG current change (%, negative = inhibition) at 10uM” value is -28.7%.
To `CCN(CC)c1ccc(S(=O)(=O)N(CC)CC)cc1NC(=O)c1cccnc1` belongs -72.5%; to `Cc1c(C(=O)NNC(=O)c2ccccc2O)oc2ccc(Br)cc12`, 8.46%.
Consider `CS(=O)(=O)c1ccc(S(=O)(=O)N2CCC(CO)(CCCc3ccccc3)CC2)cc1`, for which the “hERG current change (%, negative = inhibition) at 10uM” value was determined as -41.4%.
The same measure for `CCOC(=O)c1sc(=NC(=O)CCSc2ccccc2)n(C)c1C`: -11.8%; for `Cc1sc2nc(CN3CCCC3)nc(N3CCN(S(=O)(=O)c4cccc(F)c4)CC3)c2c1C`: -70.1%; for `Cc1ccc(S(=O)(=O)n2nc(C)c(Br)c2C)c(C)c1C`: 20.8%.
As for `COc1ccc(S(=O)(=O)N/N=C(/C)c2ccco2)cc1`, the “hERG current change (%, negative = inhibition) at 10uM” value is listed as -6.76%.
For the molecule `CCOC(=O)CCc1c(C)nc(SCc2ccc(C(=O)O)cc2)c(C#N)c1C`, the “hERG current change (%, negative = inhibition) at 10uM” value was -11.7%.
The same measure for `O=C(C1CC1)N1CCN(c2ccc(O)cc2)CC1`: -17.3%; for `COCCN(CC1CCCN(C2Cc3ccccc3C2)C1)C(=O)CCC(N)=O` (stereo not shown): -75.1%.
Turning to `C=CCn1c(SCC(=O)NC2CCCC2)nc2sc(C)cc2c1=O`, the “hERG current change (%, negative = inhibition) at 10uM” value is given as -5.84%.
For `CN(C)S(=O)(=O)c1ccc(C(=O)Nc2nnc(-c3cccs3)o2)cc1`, the “hERG current change (%, negative = inhibition) at 10uM” value is 31.7%.
The same measure for `CCc1cc(C(=O)c2ccc(OC)cc2)c(NC(=O)CN2CCCC2)s1`: -12.4%.
On to `O=C1C=C(c2ccc(-c3ccccc3)cc2)C[C@@H](c2ccc(F)cc2)C1`, for which the “hERG current change (%, negative = inhibition) at 10uM” value came out at 6.67%.
To `COc1ccc(C(=O)Nc2cc([N+](=O)[O-])ccc2N2CCCC2)cc1` belongs -1.57%.
As to `Cc1onc(-c2ccccc2)c1C(=O)Nc1sccc1C#N`, the “hERG current change (%, negative = inhibition) at 10uM” value is reported as 7.27%.
To `Cc1ccc(Cl)c(OCC(=O)NCc2ccco2)c1` belongs 1.03%.
The same measure for `O=C(/C=C/c1ccco1)NC(=S)Nc1ccccn1`: -3.42%; for `O=S(=O)(c1cccc(C(F)(F)F)c1)N(CCCN1CCOCC1)Cc1cccs1`: -74.9%; for `CCN(CC)C(=O)c1ccc(C)c(Br)c1`: -0.776%.
To `CCN(CC)CCN(C(=O)c1ccc(S(=O)(=O)N2CCCC2)cc1)c1nc2cc(C)cc(C)c2s1.Cl` belongs -44.1%.
On to `COc1ccc(OCC(=O)N2CCN(C(=O)COc3ccccc3)CC2)cc1`, for which the “hERG current change (%, negative = inhibition) at 10uM” value is -47.5%.
The same measure for `Cc1ccc(S(=O)(=O)NCC(c2cccnc2)N2CCc3ccccc32)cc1` (stereo not shown): -2.1%.
For `Cc1nnc(SCC(=O)NC(=O)NCc2ccco2)n1Cc1ccccc1`, the “hERG current change (%, negative = inhibition) at 10uM” value is given as -6.26%.
To `CCOC(=O)c1c(NC(=O)c2ccc(Br)o2)sc2c1CCCC2` belongs -9.78%; to `O=C(Cc1noc2ccccc12)Nc1ccccn1`, 6.57%.
The same measure for `Cc1ccc(OS(=O)(=O)c2ccccc2)c(/C=N/N=C2\NC(=O)C(C)S2)c1` (stereo not shown): -0.524%; for `CC(C)(C)OC(=O)NC(CC(=O)OCc1ccccc1)C(=O)O` (stereo not shown): 10.1%.
As to `CCCc1cc(=O)[nH]c(SC/C=C/c2ccccc2)n1`, the “hERG current change (%, negative = inhibition) at 10uM” value is reported as 9.33%.
Take `COc1ccc(/C=C(/NC(=O)c2ccc(OC)c(OC)c2)C(=O)NCCCn2ccnc2)cc1`: the “hERG current change (%, negative = inhibition) at 10uM” value is listed as 11.5%.
On to `COc1ccc(O)c(CN2CCN(C/C=C/c3ccccc3)CC2)c1`, for which the “hERG current change (%, negative = inhibition) at 10uM” value was -51.9%.
The same measure for `CCOc1cc(C(=S)N2CCN(C)CC2)ccc1OCC(=O)N1CCCC1`: 16%; for `COc1ccc(NS(=O)(=O)c2cccc(C(=O)NNC(=O)CNC(=O)c3ccco3)c2)cc1`: 12.8%.
The same measure for `O=C(c1ccc(Cl)cc1)C1CCCN(Cc2ccon2)C1` (stereo not shown): -18%; for `C=CCn1c(SCc2cccc(OC)c2)nnc1-c1ccncc1`: -15.5%; for `O=C(NCC1CCCO1)c1ccc(Oc2ccc([N+](=O)[O-])cc2)cc1` (stereo not shown): -60.8%.
`CC1CCN(S(=O)(=O)c2c[nH]c(=O)[nH]c2=O)CC1`: the “hERG current change (%, negative = inhibition) at 10uM” value is 6.09%.
To `CNC(C)Cc1ccccc1Sc1ccc(O)cc1.Cl` (stereo not shown) belongs -66.7%.
The same measure for `Cc1cccnc1NC(=O)c1ccc(Br)o1`: 32.6%.
The same measure for `CCOC(=O)c1nc(C)nc(Sc2n[nH]c(-c3cc(C(F)(F)F)cc(C(F)(F)F)c3)n2)c1C`: -19.5%.
With `Cc1ccc(S(=O)(=O)N2CCOCC2)cc1C(=O)OCC(=O)c1ccc(Br)cc1`, the “hERG current change (%, negative = inhibition) at 10uM” value is given as 14.7%.
The same measure for `O=C(CSc1cn[nH]n1)Nc1ccccc1C(F)(F)F`: 8.13%.
The same measure for `C=CCNC(=O)COC(=O)CCC(=O)c1cccs1`: 1.42%; for `Cc1ccc(NC(=S)N(C)N)cc1Cl`: 16.8%.
To `COc1cc2c(C(=O)N3CCOCC3)c(CSc3ccccc3)n(C)c2cc1Br` belongs -6.35%; to `CN(C)CCCN(Cc1ccccc1)C(=S)Nc1cccc(C(F)(F)F)c1`, -52.6%.
As to `O=c1oc2ccccc2cc1N1CCOCC1`, the “hERG current change (%, negative = inhibition) at 10uM” value was -7.08%.
The same measure for `CN1CCN(S(=O)(=O)c2ccc3c(c2)C(C)(C)C(=O)N3C)CC1`: 14.3%; for `O=C1C=C(c2cccc(CO)c2)C[C@@H](c2ccc(F)cc2)C1`: -45.3%; for `CC(=O)OCc1c(C(F)(F)F)nn(C)c1SCc1ccc(Cl)cc1`: 8.19%.
To `CN(CCCNC(=O)CCC(=O)N1CCOc2ccccc21)Cc1ccccc1` belongs -30.7%; to `CC(=O)N1CCN(c2ccc(NC(=O)c3cccc(C)c3)cc2)CC1`, 18.5%.
